From the supplement of paper PMC11732987, “Enantioselective OTUD7B fragment discovery through chemoproteomics screening and high-throughput optimisation” (Communications Chemistry, 2025)

What was measured:
Assay in all cases: log2 ratio of Biotin-Ahx-Ub-VS probe labelling (fragment/DMSO); higher = less target engagement (more negative = stronger competition), active = hit call of the paper (q ≤ 0.05, log2 ratio ≤ -1)
Settings in all cases: compound concentration: 200 uM; treatment time: 3 h
USP34 = USP34 (UniProt Q70CQ2)
Outline: (§1)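 Triplicate samples of HEK293T lysate, 495 µg each, received fragment at 200 µM or vehicle for 3 h, followed by Biotin-Ahx-Ub-VS (0.5 µM final) for 1 h. After NeutrAvidin enrichment of labelled DUBs and LysC/trypsin digestion, peptides were run by diaPASEF LC-MS/MS. The values are average log2 fragment/vehicle ratios from global-median-normalised Spectronaut label-free quantities, tested by unpaired t-test on proteins having ≥2 unique peptides.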

USP36 = biological target: T1, USP36 (UniProt Q9P275)
T1 sequence (whole entry): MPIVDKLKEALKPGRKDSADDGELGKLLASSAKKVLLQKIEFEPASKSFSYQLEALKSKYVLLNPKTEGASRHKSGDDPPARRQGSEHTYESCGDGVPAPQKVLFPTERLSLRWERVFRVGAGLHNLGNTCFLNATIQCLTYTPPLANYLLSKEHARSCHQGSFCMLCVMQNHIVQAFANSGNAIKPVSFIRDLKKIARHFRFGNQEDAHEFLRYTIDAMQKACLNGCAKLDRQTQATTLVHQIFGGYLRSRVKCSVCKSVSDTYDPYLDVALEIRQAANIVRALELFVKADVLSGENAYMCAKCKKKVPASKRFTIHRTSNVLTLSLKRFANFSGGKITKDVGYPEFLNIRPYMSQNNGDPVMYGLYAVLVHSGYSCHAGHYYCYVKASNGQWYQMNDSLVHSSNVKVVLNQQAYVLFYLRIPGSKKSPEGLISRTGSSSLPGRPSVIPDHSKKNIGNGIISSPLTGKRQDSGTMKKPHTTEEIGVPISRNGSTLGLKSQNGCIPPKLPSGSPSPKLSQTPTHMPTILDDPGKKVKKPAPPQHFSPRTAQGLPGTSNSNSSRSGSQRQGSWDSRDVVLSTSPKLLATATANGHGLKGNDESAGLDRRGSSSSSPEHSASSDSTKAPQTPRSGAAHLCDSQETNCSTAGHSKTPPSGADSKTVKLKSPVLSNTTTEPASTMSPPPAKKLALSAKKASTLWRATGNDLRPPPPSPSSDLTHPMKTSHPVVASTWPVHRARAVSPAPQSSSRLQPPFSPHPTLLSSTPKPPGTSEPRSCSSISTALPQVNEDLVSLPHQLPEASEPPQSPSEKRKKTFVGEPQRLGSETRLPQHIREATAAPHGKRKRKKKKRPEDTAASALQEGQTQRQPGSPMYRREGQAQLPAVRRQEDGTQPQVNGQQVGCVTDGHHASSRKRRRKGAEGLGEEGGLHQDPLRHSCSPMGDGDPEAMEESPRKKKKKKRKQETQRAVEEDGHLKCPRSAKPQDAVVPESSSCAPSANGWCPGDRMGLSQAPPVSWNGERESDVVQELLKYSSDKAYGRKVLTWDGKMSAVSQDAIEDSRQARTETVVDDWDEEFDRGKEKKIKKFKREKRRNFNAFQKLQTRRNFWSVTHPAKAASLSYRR
Outline: as §1

USP38 = biological target: T2, USP38 (UniProt Q8NB14)
T2 sequence (whole entry): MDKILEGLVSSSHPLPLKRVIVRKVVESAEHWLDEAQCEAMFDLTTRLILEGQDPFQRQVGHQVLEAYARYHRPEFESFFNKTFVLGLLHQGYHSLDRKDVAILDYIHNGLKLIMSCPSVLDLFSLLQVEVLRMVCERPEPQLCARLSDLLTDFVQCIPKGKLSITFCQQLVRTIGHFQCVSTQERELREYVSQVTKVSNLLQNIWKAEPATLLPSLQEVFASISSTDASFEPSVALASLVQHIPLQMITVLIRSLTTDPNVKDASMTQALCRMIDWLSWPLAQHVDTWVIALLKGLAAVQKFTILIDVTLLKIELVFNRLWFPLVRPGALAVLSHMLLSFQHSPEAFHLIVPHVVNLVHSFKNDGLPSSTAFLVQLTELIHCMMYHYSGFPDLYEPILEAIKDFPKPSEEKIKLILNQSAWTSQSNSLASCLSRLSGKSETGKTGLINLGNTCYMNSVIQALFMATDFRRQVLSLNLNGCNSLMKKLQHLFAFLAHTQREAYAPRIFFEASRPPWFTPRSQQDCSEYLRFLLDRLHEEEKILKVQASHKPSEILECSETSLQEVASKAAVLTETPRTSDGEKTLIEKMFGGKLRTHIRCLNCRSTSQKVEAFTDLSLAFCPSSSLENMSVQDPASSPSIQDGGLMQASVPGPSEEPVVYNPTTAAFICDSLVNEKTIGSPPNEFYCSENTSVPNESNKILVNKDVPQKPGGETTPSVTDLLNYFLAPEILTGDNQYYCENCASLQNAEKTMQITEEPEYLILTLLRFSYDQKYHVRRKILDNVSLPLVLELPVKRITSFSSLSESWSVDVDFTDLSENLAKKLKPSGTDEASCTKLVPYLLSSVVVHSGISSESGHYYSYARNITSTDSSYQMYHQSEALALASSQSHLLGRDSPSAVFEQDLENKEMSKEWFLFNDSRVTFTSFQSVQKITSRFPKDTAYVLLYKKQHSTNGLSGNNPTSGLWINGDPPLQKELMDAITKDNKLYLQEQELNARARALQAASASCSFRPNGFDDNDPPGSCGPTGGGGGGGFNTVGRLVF
Outline: as §1

USP39 = biological target: T3, USP39 (UniProt Q53GS9)
T3 sequence (whole entry): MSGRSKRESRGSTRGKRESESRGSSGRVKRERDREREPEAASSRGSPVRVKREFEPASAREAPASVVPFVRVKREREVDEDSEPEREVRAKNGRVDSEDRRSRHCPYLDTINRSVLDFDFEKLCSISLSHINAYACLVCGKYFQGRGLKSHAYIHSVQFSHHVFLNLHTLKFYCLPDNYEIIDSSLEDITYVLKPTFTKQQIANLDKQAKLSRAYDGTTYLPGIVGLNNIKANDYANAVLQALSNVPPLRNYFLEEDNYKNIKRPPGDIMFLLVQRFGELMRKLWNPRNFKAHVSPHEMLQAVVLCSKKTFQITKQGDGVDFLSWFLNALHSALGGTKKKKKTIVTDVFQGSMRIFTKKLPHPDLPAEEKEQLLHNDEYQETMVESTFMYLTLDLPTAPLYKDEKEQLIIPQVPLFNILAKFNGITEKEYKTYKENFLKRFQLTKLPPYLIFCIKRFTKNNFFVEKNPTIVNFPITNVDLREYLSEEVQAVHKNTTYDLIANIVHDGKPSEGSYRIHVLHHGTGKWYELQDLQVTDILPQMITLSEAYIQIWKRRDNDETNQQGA
Outline: as §1

USP4 = biological target: T4, USP4 (UniProt Q13107)
T4 sequence (whole entry): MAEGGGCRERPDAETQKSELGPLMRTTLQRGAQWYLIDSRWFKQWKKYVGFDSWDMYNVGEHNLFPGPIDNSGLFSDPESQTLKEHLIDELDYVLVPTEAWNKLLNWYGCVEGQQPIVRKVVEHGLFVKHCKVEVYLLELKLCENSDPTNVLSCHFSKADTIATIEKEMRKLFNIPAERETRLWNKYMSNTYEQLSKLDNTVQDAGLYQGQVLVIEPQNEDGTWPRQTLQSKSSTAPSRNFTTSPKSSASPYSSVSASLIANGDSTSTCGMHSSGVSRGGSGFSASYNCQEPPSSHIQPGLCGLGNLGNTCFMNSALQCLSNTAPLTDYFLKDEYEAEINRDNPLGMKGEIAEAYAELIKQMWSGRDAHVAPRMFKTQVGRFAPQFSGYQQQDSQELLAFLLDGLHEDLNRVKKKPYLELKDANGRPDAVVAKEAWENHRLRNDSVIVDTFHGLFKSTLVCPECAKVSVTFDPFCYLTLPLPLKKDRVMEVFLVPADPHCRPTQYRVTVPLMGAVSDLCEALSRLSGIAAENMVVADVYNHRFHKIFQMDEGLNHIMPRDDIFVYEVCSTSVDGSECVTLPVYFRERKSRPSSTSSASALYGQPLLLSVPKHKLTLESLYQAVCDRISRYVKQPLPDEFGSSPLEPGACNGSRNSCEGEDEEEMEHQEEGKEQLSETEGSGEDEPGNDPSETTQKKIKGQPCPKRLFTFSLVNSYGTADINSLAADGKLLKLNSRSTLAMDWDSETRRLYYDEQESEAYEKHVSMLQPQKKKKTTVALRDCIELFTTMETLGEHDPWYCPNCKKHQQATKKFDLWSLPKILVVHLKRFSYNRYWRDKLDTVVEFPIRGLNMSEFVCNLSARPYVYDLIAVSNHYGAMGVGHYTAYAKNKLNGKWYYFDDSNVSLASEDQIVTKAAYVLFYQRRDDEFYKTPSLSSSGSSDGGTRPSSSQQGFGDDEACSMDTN
Outline: as §1

Measured: log2 ratio of Biotin-Ahx-Ub-VS probe labelling

USP34, sequence (Q70CQ2 whole entry, the tested form may be a part): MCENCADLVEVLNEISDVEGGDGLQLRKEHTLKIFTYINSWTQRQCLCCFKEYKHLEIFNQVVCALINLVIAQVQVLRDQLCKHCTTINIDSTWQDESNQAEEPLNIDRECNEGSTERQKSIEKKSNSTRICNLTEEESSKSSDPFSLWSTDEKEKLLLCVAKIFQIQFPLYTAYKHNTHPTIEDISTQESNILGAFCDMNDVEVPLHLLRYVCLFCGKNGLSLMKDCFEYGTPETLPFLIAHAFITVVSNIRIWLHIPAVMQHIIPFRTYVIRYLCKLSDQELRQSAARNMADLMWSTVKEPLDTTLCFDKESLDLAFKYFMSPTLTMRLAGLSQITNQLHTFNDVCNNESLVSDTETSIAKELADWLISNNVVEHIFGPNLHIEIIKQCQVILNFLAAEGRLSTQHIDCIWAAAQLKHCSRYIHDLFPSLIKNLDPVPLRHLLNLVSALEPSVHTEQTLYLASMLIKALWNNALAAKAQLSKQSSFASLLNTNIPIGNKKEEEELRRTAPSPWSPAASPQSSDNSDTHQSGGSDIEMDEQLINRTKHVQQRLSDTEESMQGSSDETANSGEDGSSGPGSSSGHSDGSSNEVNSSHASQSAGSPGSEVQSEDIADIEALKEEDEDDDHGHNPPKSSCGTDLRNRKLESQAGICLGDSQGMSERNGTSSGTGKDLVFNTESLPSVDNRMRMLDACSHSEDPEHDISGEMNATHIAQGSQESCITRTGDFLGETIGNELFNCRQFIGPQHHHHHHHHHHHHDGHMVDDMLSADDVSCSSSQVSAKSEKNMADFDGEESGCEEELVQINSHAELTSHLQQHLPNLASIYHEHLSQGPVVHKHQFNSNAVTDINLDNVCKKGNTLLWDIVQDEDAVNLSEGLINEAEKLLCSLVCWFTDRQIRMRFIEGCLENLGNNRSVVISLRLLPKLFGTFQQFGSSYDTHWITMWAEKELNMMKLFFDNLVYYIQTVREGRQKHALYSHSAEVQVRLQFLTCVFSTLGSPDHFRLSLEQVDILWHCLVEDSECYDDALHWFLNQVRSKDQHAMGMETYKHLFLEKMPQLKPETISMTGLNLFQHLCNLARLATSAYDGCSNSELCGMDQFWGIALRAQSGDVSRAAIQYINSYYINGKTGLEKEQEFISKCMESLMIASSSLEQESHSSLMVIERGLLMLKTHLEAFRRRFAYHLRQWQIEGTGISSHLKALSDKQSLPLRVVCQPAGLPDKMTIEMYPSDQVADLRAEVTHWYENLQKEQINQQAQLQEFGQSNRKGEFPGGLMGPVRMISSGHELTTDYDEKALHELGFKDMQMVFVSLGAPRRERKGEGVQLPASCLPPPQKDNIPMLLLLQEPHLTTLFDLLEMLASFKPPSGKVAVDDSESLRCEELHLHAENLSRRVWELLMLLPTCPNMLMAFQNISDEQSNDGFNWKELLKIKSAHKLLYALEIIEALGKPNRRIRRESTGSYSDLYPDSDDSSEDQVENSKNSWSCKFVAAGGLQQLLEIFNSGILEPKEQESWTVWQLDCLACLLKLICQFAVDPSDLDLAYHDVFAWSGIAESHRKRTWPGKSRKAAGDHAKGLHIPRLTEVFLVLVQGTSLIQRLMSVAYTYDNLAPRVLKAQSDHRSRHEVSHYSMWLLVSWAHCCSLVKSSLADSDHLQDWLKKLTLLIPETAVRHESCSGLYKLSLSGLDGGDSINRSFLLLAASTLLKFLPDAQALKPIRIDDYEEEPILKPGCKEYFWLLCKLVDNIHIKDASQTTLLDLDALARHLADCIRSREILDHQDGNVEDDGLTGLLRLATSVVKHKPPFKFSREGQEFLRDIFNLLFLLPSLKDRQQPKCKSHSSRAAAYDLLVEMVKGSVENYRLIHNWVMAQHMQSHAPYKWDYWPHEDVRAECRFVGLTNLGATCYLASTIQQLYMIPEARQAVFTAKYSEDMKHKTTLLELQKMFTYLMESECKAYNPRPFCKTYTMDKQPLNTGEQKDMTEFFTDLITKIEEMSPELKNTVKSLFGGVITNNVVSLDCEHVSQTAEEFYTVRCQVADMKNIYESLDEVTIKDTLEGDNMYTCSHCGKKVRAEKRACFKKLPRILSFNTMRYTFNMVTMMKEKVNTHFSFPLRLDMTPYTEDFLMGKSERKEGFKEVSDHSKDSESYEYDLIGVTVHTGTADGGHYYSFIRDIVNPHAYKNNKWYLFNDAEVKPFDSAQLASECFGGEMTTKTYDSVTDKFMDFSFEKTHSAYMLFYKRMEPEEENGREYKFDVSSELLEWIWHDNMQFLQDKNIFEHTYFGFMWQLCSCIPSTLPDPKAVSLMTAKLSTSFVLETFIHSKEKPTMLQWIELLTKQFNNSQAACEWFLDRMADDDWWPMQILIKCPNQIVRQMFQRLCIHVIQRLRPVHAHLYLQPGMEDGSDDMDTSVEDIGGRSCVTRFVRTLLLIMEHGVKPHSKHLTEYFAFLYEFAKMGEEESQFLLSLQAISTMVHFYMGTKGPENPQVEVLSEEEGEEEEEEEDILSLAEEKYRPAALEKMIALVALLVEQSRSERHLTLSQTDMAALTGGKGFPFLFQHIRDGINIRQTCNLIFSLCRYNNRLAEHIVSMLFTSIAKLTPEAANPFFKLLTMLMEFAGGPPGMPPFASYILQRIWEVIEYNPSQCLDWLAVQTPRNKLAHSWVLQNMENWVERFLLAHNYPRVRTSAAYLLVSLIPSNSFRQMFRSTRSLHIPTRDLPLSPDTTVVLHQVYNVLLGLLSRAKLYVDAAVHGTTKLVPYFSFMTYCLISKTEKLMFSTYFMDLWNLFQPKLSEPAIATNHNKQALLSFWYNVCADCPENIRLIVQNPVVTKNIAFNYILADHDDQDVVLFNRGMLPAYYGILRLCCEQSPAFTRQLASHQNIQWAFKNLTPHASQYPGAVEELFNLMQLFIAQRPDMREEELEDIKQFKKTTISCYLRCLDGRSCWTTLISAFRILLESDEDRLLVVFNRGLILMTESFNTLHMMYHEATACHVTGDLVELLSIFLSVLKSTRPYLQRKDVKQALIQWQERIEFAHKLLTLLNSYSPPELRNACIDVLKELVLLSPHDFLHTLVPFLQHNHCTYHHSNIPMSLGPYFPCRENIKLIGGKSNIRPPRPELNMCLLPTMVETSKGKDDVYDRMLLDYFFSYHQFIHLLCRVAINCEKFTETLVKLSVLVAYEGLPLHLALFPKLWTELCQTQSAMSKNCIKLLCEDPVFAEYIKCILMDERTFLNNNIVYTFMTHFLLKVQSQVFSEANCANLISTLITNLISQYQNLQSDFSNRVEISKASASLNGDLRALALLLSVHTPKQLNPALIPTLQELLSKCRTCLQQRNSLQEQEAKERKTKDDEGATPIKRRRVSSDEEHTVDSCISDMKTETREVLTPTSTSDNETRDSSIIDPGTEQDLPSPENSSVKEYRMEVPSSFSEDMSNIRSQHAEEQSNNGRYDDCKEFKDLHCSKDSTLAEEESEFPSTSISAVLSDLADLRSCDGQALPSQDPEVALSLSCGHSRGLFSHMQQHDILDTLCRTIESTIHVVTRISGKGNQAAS

O=C(CCl)N1CCC2(CCC(O)CC2)CC1
inactive: USP34 -0.363 | USP36 -0.0873 | USP38 0.139 | USP39 0.333 | USP4 0.123
